The values that follow come from PubChem BioAssay (NCI).

Some test systems named below: HCT-15 colon; HT29 colon; SNB-75 CNS; SNB-19 CNS; U251 CNS; PC-3 prostate; SK-MEL-5 melanoma; UACC-62 melanoma; LOX IMVI melanoma; SK-MEL-28 melanoma; SK-MEL-2 melanoma; EKVX NSCLC; SN12C renal; UO-31 renal; TK-10 renal; ACHN renal; CAKI-1 renal; A498 renal; CCRF-CEM leukemia; MOLT-4 leukemia.
What all share (test): NCI-60 one-dose screen, 48 h (100 = growth as untreated, 0 = no growth, -100 = all killed)
Holding throughout (conditions): 10 µM unless noted

This is part of a sample that, as a whole, favours compounds with a hit. Of some 83,000 tested, about 20% had one in any assay.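 Percent growth is the endpoint: 0 to 100 indicates growth inhibition (40 means 60% inhibition), 0 means no net growth, and negative values indicate cell death.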 Unmarked numbers belong to inactive results. Calls of active or inactive are those of the source. How the source made its calls: active means growth percent below 10; inactive means the rest.

As to `COc1ccc(-c2c(N)n[nH]c2-c2ccccc2O)cc1OC`, the growth with HCT-15 colon is 115%; in the assay with HT29 colon, 112%; in the assay with SNB-75 CNS, 92.2%; in the assay with SNB-19 CNS, 89.1%; in the assay on U251 CNS, 99.6%; in the assay with PC-3 prostate, 82.7%. Further, the growth in the assay on SK-MEL-5 melanoma is 87.8%; in the assay with UACC-62 melanoma, 99%; in the assay with LOX IMVI melanoma, 96.6%; in the assay with SK-MEL-28 melanoma, 103%; with SK-MEL-2 melanoma it was 88.2%; in the assay with EKVX NSCLC, 92.4%. In addition, the growth was 104% in the assay with SN12C renal; 62.6% in the assay with UO-31 renal; 98.5% with TK-10 renal; 102% in the assay with ACHN renal; 21.6% in the assay with CAKI-1 renal; 118% in the assay on A498 renal. The growth in the assay with CCRF-CEM leukemia was 81.8%; in the assay with MOLT-4 leukemia, 97%.
`O=C(O)C1C[C@](O)(c2ccc(F)cc2)[C@@H](c2ccc(F)cc2)O1` (stereo not given in full): the growth is 131% with HCT-15 colon; 120% in the assay with HT29 colon; 114% in the assay with SNB-75 CNS; 97.5% with SNB-19 CNS; 110% in the assay with U251 CNS; 85.9% in the assay with PC-3 prostate. The growth in the assay with SK-MEL-5 melanoma is 129%; with UACC-62 melanoma, 108%; with LOX IMVI melanoma, 111%; in the assay with SK-MEL-28 melanoma, 129%; in the assay with SK-MEL-2 melanoma, 102%; in the assay on EKVX NSCLC it was 105%. Further, the growth with SN12C renal was 116%; with UO-31 renal it was 78.5%; in the assay on TK-10 renal it was 108%; with ACHN renal, 116%; in the assay on CAKI-1 renal it was 40.5%; with A498 renal, 156%. The growth is 82.4% in the assay on CCRF-CEM leukemia and 97.2% in the assay on MOLT-4 leukemia.
Take `CNC(=O)NCC1OC(n2cnc3c(NC(=O)Nc4ccccc4)ncnc32)C2OC(C)(C)OC12` (stereo not given): the growth is 97.5% in the assay on HCT-15 colon; 98.5% in the assay with HT29 colon; 59.7% with SNB-75 CNS; 85.3% in the assay on SNB-19 CNS; 94.1% in the assay on U251 CNS; 71% in the assay with PC-3 prostate. In addition, the growth in the assay on SK-MEL-5 melanoma was 86.2%; with UACC-62 melanoma it was 91.5%; in the assay on LOX IMVI melanoma it was 100%; in the assay with SK-MEL-28 melanoma it was 91.7%; in the assay with SK-MEL-2 melanoma, 104%; in the assay with EKVX NSCLC it was 102%. The growth is 94.7% with SN12C renal; 73.7% in the assay on UO-31 renal; 134% in the assay on TK-10 renal; 105% in the assay on ACHN renal; 72.6% in the assay on CAKI-1 renal; 87.2% in the assay on A498 renal. The growth in the assay on CCRF-CEM leukemia is 95.4%; in the assay with MOLT-4 leukemia, 103%.
On to `COc1ccc(-c2nc3ncccn3c2/C=C/C(=O)c2cc(OC)c(OC)c(OC)c2)cc1`, for which the growth is 9.73% (active) with HCT-15 colon; 6.11% (active) in the assay with HT29 colon; 9.26% (active) with SNB-75 CNS; 10.9% in the assay on SNB-19 CNS; -16.8% (active) in the assay on U251 CNS; 19% in the assay with PC-3 prostate. Besides, the growth in the assay with SK-MEL-5 melanoma was -83.2% (active); with UACC-62 melanoma, -17% (active); in the assay with LOX IMVI melanoma it was 0.0444% (active); with SK-MEL-28 melanoma, -47.4% (active); with SK-MEL-2 melanoma, 0.675% (active); with EKVX NSCLC it was 1.1% (active). Also, the growth in the assay with SN12C renal is 15.7%; in the assay on UO-31 renal it was 17%; in the assay on TK-10 renal it was 15.5%; with ACHN renal, 20.4%; with CAKI-1 renal, -3.66% (active); with A498 renal it was -20.5% (active). Further, the growth is 1.32% (active) with CCRF-CEM leukemia and 4.3% (active) in the assay with MOLT-4 leukemia.
Turning to `CN(CCCCCCCCNc1ccnc2ccccc12)Cc1ccc(-c2ccc(-c3ccc(C#N)cc3)s2)cc1`, the growth in the assay on HCT-15 colon was -82.1% (active); with HT29 colon, -55.1% (active); with SNB-75 CNS, 42.5%; with SNB-19 CNS it was -14.6% (active); in the assay on U251 CNS it was -73.7% (active); in the assay on PC-3 prostate it was -63.7% (active). Moreover, the growth is -100% (active) in the assay with SK-MEL-5 melanoma; -37.4% (active) in the assay with UACC-62 melanoma; -96.2% (active) in the assay on LOX IMVI melanoma; -84.1% (active) in the assay with SK-MEL-28 melanoma; -63.9% (active) in the assay on SK-MEL-2 melanoma; -14.3% (active) in the assay on EKVX NSCLC. In addition, the growth with SN12C renal was -78% (active); with UO-31 renal it was -92.4% (active); with TK-10 renal it was -50.1% (active); in the assay on ACHN renal it was -93.6% (active); in the assay on CAKI-1 renal, -86.5% (active); in the assay on A498 renal, 50.2%. In addition, the growth in the assay on CCRF-CEM leukemia is -11.3% (active); in the assay on MOLT-4 leukemia, -32.9% (active).
For `Cc1nc(Nc2ccc(S(=O)(=O)Nc3cc(C)on3)cc2)c2ccccc2n1`, the growth is 99.1% in the assay with HCT-15 colon; 98.6% in the assay with HT29 colon; 83.2% with SNB-75 CNS; 110% in the assay with SNB-19 CNS; 101% in the assay with U251 CNS; 96.9% in the assay with PC-3 prostate. In addition, the growth in the assay with SK-MEL-5 melanoma was 99.7%; in the assay on UACC-62 melanoma it was 98.2%; with LOX IMVI melanoma, 102%; in the assay on SK-MEL-28 melanoma, 110%; in the assay with SK-MEL-2 melanoma it was 102%; in the assay with EKVX NSCLC it was 90%. Besides, the growth in the assay with SN12C renal is 102%; in the assay with UO-31 renal, 84.2%; with TK-10 renal it was 99.7%; with ACHN renal, 107%; in the assay on CAKI-1 renal it was 90.7%; in the assay with A498 renal, 94.3%. The growth is 103% with CCRF-CEM leukemia and 104% with MOLT-4 leukemia.
For the molecule `O=C(O)c1ccccc1C(=O)Nc1ccc(Cl)cc1`, the growth is 98.5% with HCT-15 colon; 104% in the assay with HT29 colon; 95.8% in the assay with SNB-75 CNS; 102% in the assay on SNB-19 CNS; 89.9% with U251 CNS; 96.6% in the assay on PC-3 prostate. The growth was 93.9% in the assay on SK-MEL-5 melanoma; 48.8% in the assay with UACC-62 melanoma; 63.8% in the assay with LOX IMVI melanoma; 96.7% in the assay with SK-MEL-28 melanoma; 102% with SK-MEL-2 melanoma; 96.2% with EKVX NSCLC. For the same molecule, the growth was 102% in the assay with SN12C renal; 84.6% in the assay with UO-31 renal; 93.3% in the assay on TK-10 renal; 94.9% with ACHN renal; 74.1% in the assay with CAKI-1 renal; 108% in the assay on A498 renal. For the same molecule, the growth with CCRF-CEM leukemia is 110%; with MOLT-4 leukemia, 71.2%.
With `CS(=O)(=O)c1ccc(-c2nc3cc(Cl)ccc3n2CC(=O)NO)cc1`, the growth with HCT-15 colon was 102%; in the assay on HT29 colon it was 95.6%; with SNB-75 CNS, 73.7%; with SNB-19 CNS it was 96.4%; in the assay with U251 CNS, 93.1%; in the assay on PC-3 prostate, 95.7%. The growth with SK-MEL-5 melanoma is 103%; in the assay on UACC-62 melanoma, 92.6%; in the assay on LOX IMVI melanoma it was 97.9%; in the assay on SK-MEL-28 melanoma, 100%; with SK-MEL-2 melanoma, 88.2%; in the assay on EKVX NSCLC it was 99.4%. Moreover, the growth in the assay on SN12C renal was 95%; with UO-31 renal it was 82.4%; in the assay on TK-10 renal, 112%; in the assay on ACHN renal, 93.7%; in the assay with CAKI-1 renal, 93.6%; in the assay on A498 renal, 101%. Also, the results for the growth in the assay on CCRF-CEM leukemia and in the assay on MOLT-4 leukemia were 93.8% and 94.2%, respectively.
